This note sets out measurements from PubChem BioAssay.

A number with no mark means an inactive call. For some assays here: Potency and affinity values are given separately. Active and inactive are the calls of the source. Unless noted, no rule for the calls is given here.

The nature of assay [1]: antimalarial activity against Dd2 strain (AID 2302;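 active = growth inhibition above 50% at the single 2 µM test dose, taken to imply half-maximal potency below 2 µM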;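 also: 0% = DMSO untreated growth and 100% = chloroquine plus artemisinin killed control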). The note with it: P. falciparum Dd2 in RBCs, LDH growth readout, 72 h; at 2 µM; hits give high values.
Assay [2] in a line: HepG2 cytotoxicity, primary screen, cytotoxicity control for P. falciparum antimalarial project, cell-based, ATP luminescence (AID 2303;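 active = inhibition above 50%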;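 also: 0% = DMSO wells and 100% = digitonin-killed cells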). To be noted: HepG2 viability, 24-48 h, at 10 µM, hits give high values.
Assay [3] has as its target L-lactate dehydrogenase (Plasmodium falciparum (isolate CDC / Honduras)) (UniProt Q27743). Put plainly: PfLDH activity inhibition – cell lysate, 3D7 strain, counter-screen for P. falciparum growth inhibition project (AID 2304).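 Also: 0% = vehicle and 100% = reference inhibitor.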 To be noted: P. falciparum 3D7 crude extract, LDH APAD/NBT absorbance; at 2 µM; hits give high values. Background: Counterscreens check selectivity or assay interference.

Assay [4] in a line: inhibition of 3D7 malaria parasite growth – strain 3D7 (AID 2306).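 Also: 0% = DMSO wells and 100% = chloroquine plus artemisinin control wells.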 To be noted: P. falciparum 3D7 erythrocytic growth, LDH absorbance, 72 h; at 2 µM; hits give high values.
The target in assay [5] is Calcium-dependent protein kinase 1 (Plasmodium falciparum (isolate 3D7)) (UniProt P62344). The assay is described as follows: PfCDPK1 kinase inhibitors, biochemical, TCAMS library (AID 1159585; cut-off not given, nearly all actives have IC50 up to about 0.98 µM;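 also: inhibitors leave more ATP so luminescence rises with inhibition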). The note with it: recombinant PfCDPK1, Kinase-Glo ATP depletion luminescence.
For assay [6], the target named is Plasmodium falciparum protein kinase 6 (PK6, PF3D7_1337100) (UniProt Q8IDW1). The assay is described as follows: PfPK6 kinase inhibitors, biochemical, TCAMS library (AID 1159586). To be noted: recombinant PfPK6, Kinase-Glo ATP depletion luminescence. A general note: Kinase-Glo measures the ATP left after a reaction by luminescence.
Assay [7] deals with Protein kinase 7 (PK7), Plasmodium falciparum 3D7 (PF3D7_0213400) (UniProt Q7YTF7). Put plainly: inhibition of Plasmodium PK7 catalytic activity – biochemical, TCAMS antimalarial set, Kinase-Glo luminescence (AID 1159587). To be noted: recombinant PfPK7, Kinase-Glo ATP depletion luminescence.
Assay [8] has as its target Calcium-dependent protein kinase 4 (Plasmodium falciparum (isolate 3D7)) (UniProt Q8IBS5). The assay is described as follows: PfCDPK4 kinase inhibitors, biochemical, TCAMS library (AID 1159588; cut-off not given, nearly all actives have IC50 up to about 0.91 µM). The note with it: recombinant PfCDPK4, Kinase-Glo ATP depletion luminescence.

Calcium-dependent protein kinase 1 (Plasmodium falciparum (isolate 3D7)), sequence (P62344 whole entry, looked up): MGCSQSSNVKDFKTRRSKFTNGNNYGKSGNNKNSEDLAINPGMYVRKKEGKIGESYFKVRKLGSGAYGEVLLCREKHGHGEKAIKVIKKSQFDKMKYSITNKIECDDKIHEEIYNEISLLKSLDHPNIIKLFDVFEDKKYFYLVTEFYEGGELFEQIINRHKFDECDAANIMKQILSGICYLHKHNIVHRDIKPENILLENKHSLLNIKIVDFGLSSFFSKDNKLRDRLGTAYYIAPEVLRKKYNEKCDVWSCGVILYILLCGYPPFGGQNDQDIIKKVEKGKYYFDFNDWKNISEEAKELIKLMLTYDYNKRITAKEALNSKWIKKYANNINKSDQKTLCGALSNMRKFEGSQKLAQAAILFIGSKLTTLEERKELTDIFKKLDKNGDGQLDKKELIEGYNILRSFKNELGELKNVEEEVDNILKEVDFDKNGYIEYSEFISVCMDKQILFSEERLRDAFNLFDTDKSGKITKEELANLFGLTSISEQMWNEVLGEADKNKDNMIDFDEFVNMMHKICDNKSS
Calcium-dependent protein kinase 4 (Plasmodium falciparum (isolate 3D7)), sequence (Q8IBS5 whole entry, looked up): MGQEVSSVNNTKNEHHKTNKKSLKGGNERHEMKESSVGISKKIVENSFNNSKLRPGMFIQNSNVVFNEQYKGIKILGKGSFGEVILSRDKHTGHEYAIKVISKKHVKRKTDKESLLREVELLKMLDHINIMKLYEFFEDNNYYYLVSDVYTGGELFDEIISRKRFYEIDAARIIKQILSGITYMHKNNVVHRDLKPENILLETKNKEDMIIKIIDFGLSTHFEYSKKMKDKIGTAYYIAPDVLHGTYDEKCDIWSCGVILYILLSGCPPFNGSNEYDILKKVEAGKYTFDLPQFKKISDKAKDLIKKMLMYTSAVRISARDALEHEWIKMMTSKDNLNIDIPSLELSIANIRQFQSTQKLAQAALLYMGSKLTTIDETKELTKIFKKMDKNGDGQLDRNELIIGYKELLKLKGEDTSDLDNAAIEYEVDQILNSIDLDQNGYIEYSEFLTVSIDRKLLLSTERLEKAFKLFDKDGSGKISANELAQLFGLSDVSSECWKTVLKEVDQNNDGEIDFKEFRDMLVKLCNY
L-lactate dehydrogenase (Plasmodium falciparum (isolate CDC / Honduras)), sequence (Q27743 whole entry, looked up): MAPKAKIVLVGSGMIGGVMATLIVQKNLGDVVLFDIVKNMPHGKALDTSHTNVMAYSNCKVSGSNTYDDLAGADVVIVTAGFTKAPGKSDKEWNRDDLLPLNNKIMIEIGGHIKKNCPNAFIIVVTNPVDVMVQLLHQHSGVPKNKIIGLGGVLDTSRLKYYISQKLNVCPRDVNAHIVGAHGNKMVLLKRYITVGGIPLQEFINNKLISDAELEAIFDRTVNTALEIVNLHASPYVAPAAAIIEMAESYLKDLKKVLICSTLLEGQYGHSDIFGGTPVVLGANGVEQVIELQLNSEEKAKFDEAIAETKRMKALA
Protein kinase 7 (PK7), Plasmodium falciparum 3D7 (PF3D7_0213400), sequence (Q7YTF7 1-343): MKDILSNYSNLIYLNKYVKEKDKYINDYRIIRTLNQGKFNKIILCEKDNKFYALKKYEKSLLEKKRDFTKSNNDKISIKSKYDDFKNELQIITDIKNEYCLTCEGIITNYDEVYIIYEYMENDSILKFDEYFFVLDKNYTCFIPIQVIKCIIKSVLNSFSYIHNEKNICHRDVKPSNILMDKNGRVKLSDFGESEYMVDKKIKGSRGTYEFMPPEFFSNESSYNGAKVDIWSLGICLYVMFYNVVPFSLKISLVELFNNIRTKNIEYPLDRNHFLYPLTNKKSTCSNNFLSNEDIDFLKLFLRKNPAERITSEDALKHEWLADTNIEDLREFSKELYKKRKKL
Plasmodium falciparum protein kinase 6 (PK6, PF3D7_1337100), sequence (Q8IDW1 1-305): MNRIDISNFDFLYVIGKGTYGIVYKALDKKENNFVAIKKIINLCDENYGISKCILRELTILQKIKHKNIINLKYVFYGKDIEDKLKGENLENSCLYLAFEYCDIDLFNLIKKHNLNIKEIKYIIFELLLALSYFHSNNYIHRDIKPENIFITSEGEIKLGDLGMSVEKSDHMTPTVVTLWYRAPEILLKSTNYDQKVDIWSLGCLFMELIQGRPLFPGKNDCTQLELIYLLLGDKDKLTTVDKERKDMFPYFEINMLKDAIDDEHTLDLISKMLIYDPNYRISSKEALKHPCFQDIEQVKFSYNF

As to `CC(=O)Nc1nc(C(=O)Nc2ccc(-c3ccc(-c4nc5ccc(F)cc5[nH]4)cc3)cc2)cs1`, the growth inhibition in assay [1] was 33%; in assay [4] it was 100% (active). Further, the inhibition (as a rule, the relative decrease from the control value, in per cent) in assay [2] was 17%; in assay [3] it was -5%. Besides, the outcome in assay [5], in assay [6], in assay [7] and in assay [8] was inactive.
As for `N#Cc1ccc2c(c1)CCN(CCC1CCC(NC(=O)/C=C/c3c[nH]c4c(Br)cccc34)CC1)CC2` (configuration not stated), the results for the growth inhibition in assay [1] and in assay [4] were 65% (active) and 101% (active), respectively. In addition, the inhibition is 32% in assay [2] and 0% in assay [3]. In addition, the result in assay [5], in assay [6], in assay [7] and in assay [8] was inactive.
For the compound `O=C(NOCCOc1ccccc1)c1ccccc1`, the growth inhibition was 0% in assay [1] and 98% (active) in assay [4]. Further, the inhibition is 0% in assay [2] and -1% in assay [3]. The result in assay [5], in assay [6], in assay [7] and in assay [8] was inactive.
Turning to `OCCN1CCN(Cc2ccc(-c3cccc(-c4nc5ccc(F)cc5[nH]4)c3)cc2)CC1`, the growth inhibition in assay [1] was 61% (active); in assay [4], 100% (active). Besides, the results for the inhibition in assay [2] and in assay [3] were 21% and -2%, respectively. Moreover, the outcome in assay [5], in assay [6], in assay [7] and in assay [8] was inactive.
